# Laboratory results from PubChem BioAssay (NCI).
# About 83,000 compounds went through this panel and 20% of them were active in at least one assay; those are over-represented in the sample as a whole.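 Single-dose data. Exposure time 48 hours. Values below 10 considered active.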 Unmarked numbers belong to inactive results. The source made the active and inactive calls.
# How the values were obtained:
# Experiment in all cases: NCI-60 one-dose screen, 48 h (100 = growth as untreated, 0 = no growth, -100 = all killed)
# Conditions in all cases: 10 µM
# [1] = test system: 786-0 renal
# [2] = test system: MALME-3M melanoma
# [3] = test system: MDA-MB-231 breast
# [4] = test system: UACC-257 melanoma
# [5] = test system: SK-MEL-28 melanoma
# [6] = test system: SK-MEL-2 melanoma
# [7] = test system: EKVX NSCLC
# [8] = test system: SN12C renal
# [9] = test system: TK-10 renal
# [10] = test system: CAKI-1 renal
# [11] = test system: A498 renal
# [12] = test system: OVCAR-8 ovarian
# [13] = test system: OVCAR-5 ovarian
# [14] = test system: IGROV1 ovarian
# [15] = test system: OVCAR-3 ovarian
# [16] = test system: HS 578T breast
# [17] = test system: NCI/ADR-RES ovarian
# [18] = test system: BT-549 breast
# [19] = test system: MDA-MB-435 melanoma
# [20] = test system: SW-620 colon
Compound,growth [1],growth [2],growth [3],growth [4],growth [5],growth [6],growth [7],growth [8],growth [9],growth [10],growth [11],growth [12],growth [13],growth [14],growth [15],growth [16],growth [17],growth [18],growth [19],growth [20]
C#C[C@]1(O)CC[C@H]2[C@@H]3CC=C4c5sc(Nc6ccc(C(F)(F)F)cn6)nc5CC[C@]4(C)[C@H]3CC[C@@]21C,-72.4% (active),-13.1% (active),-34.2% (active),-3.66% (active),-16.5% (active),-26.8% (active),-3.2% (active),7.3% (active),12.9%,0.3% (active),-15.8% (active),-8.07% (active),9.25% (active),8.57% (active),-35.8% (active),-6.11% (active),-19.9% (active),-50% (active),1.17% (active),-32.8% (active)
Cc1cc(N=C2NC(=O)/C(=C/c3cc(C(C)(C)C)c(O)c(C(C)(C)C)c3)S2)n[nH]1,12%,19.2%,22.8%,4.76% (active),22.9%,-27.6% (active),2.77% (active),16.6%,-11.6% (active),12.4%,-8.54% (active),8.93% (active),36.6%,14.4%,9.43% (active),-3.19% (active),5.91% (active),-1.78% (active),4.96% (active),15.3%
Nc1nnc(-c2c[nH]c3ncc(Br)cc23)c(-c2c[nH]c3ccc(Br)cc23)n1,36.2%,56.1%,65%,71%,45.6%,7.13% (active),46.2%,46.9%,67.8%,28.1%,-13% (active),34%,62.1%,36.5%,4.38% (active),24.7%,52.9%,6.94% (active),22.4%,20.2%
COc1cc(Nc2nc(O)c(/C=C3\C=Nc4ccccc43)s2)cc(OC)c1OC,-73.1% (active),-30.1% (active),-40.7% (active),4.51% (active),-34.5% (active),-70.6% (active),-41.8% (active),-88% (active),-35% (active),-69.3% (active),-76.1% (active),-49.8% (active),-52.5% (active),-40.2% (active),-77% (active),-20.2% (active),11.4%,-41.4% (active),-77.1% (active),-52.1% (active)
Cc1cc(N=C2NC(=O)S/C2=C\c2ccc(F)cc2)n[nH]1,10.3%,-7% (active),9.79% (active),19.6%,-7.09% (active),11%,15.2%,22.8%,32.7%,21.2%,64%,12.2%,31%,25.3%,20.2%,10%,9.56% (active),3.56% (active),-11.3% (active),20.7%
COc1ccc(C2c3sc4ccc(C)cc4c3Oc3nc(N)nc(N)c32)cc1 (stereo not given),102%,85.3%,89.3%,94.9%,93.2%,96%,76.4%,91.4%,125%,63.3%,113%,87%,96.2%,79.1%,96.8%,78.8%,85.1%,84.5%,9.83% (active),84.8%
O=C(c1ccccc1)c1ccc2nc(-c3ccccc3Br)[nH]c2c1,-89.9% (active),-68.4% (active),-8.52% (active),-59.1% (active),-26.7% (active),-93.9% (active),-76.8% (active),-42.8% (active),-77.7% (active),-92.8% (active),9.77% (active),12.6%,-65.8% (active),-58.9% (active),-80.3% (active),29%,0.18% (active),-76.4% (active),-21% (active),-17.9% (active)
Cn1cc(-c2nnc(N)nc2-c2c[nH]c3ccc(F)cc23)c2cc(Br)cnc21,48%,106%,56.1%,99.6%,52.4%,71%,94%,72.3%,45.5%,37.4%,47.1%,71.5%,83.3%,50.4%,57.5%,52%,68.1%,51.1%,67.2%,68.5%
O=C(CN1CCN(c2ncnc3c2cnn3-c2ccccc2)CC1)Nc1ccc(Cl)cc1,40.4%,-56.2% (active),63.3%,49.9%,72.8%,34.2%,45%,46.6%,97.3%,-39.7% (active),78.7%,56.6%,85.6%,48%,51.8%,64.6%,48%,39.1%,47%,78.4%
COc1ccc(Cn2cc(C#N)c(N)c2C(C)=O)c(OC)c1,102%,108%,101%,109%,109%,126%,98.6%,96.4%,113%,102%,97.8%,104%,112%,112%,105%,111%,102%,107%,108%,106%
Cn1cc(-c2cc3nc(-c4c[nH]c5ccccc45)cc(N)n3n2)c2cc(Cl)ccc21,-85.7% (active),-90.8% (active),-69.4% (active),-90.4% (active),-99.4% (active),-95.8% (active),-90% (active),-85.7% (active),-91.8% (active),-98.7% (active),-82.9% (active),-86.1% (active),-86.4% (active),-64.5% (active),-80% (active),-22.2% (active),-48.5% (active),-90.4% (active),-93.1% (active),-61% (active)
C#C[C@]1(O)CC[C@H]2[C@@H]3CC=C4c5sc(Nc6cc(C)cc(C)n6)nc5CC[C@]4(C)[C@H]3CC[C@@]21C,-52.2% (active),-39.8% (active),-44.9% (active),-49.4% (active),-56.8% (active),-28.4% (active),-14% (active),-3.77% (active),4.66% (active),-27.6% (active),-73.5% (active),4.44% (active),-21.9% (active),26.2%,-3.49% (active),-20.5% (active),0.407% (active),-50.4% (active),-6.28% (active),-86.9% (active)
Cn1cc(/C=C(/SS/C(=C/c2cn(C)c3cccc(C(=O)O)c23)C(=O)O)C(=O)O)c2c(C(=O)O)cccc21,104%,97.9%,102%,104%,98.3%,106%,98.2%,99%,93%,87.9%,109%,103%,105%,113%,109%,108%,93.4%,114%,98%,116%
O=C(c1ccc(F)cc1)C(c1c[nH]c2ccccc12)c1c[nH]c2ccccc12,80.1%,69.5%,58.8%,86.3%,63.6%,87.5%,88.5%,42.6%,148%,31.5%,98.3%,76.3%,52.5%,49.9%,46.9%,86.1%,54.7%,71.4%,58.4%,5.23% (active)
COc1cccc(C(=O)CSc2nc(-c3ccc(OCc4ccccc4)c(OC)c3)c(C#N)c(=O)[nH]2)c1,85.7%,98.3%,91.1%,94%,96.5%,91.7%,97.1%,85.6%,94.7%,90.8%,95.4%,105%,100%,106%,106%,90.8%,96.9%,102%,95.7%,102%
O=C(Nc1ccc(OCc2ccc(F)cc2)cc1)Nc1ccc(Cl)c(C(F)(F)F)c1,13.5%,-10.2% (active),6.32% (active),-1.33% (active),31.4%,-34.7% (active),8.3% (active),21.9%,20.2%,2.77% (active),-9.28% (active),12.8%,31.9%,43.6%,34.5%,24%,4.62% (active),-15.9% (active),-12.4% (active),22.3%
